The source of these data is PubChem BioAssay AID2253 (Southern Research Specialized Biocontainment Screening …, 2010).

Hit rate of the full screen: of about 2,200 compounds, about 1,300 (59%) were called active. How the calls were made is not given here. The set was probably picked from earlier hits. Only a sample is shown. A call without a number means that no potency is given here. Potency and affinity values are given separately.

The nature of this test: human monocytic cell viability reduction – S. typhimurium screen hits, cytotoxicity control for Salmonella PhoP regulon inhibitors, dose response (AID 2253). As to conditions: THP-1 viability, CellTiter-Glo luminescence, 72 h; series mostly up to 50 µM. For orientation: In ATP-based viability assays light output follows the ATP content of the culture.
For `COc1cc(C2NC(=O)NC(c3ccccc3)=C2C(C)=O)ccc1OCC(=O)O` (stereo unspecified), the result was inactive.
As for `Brc1ccc(NC2=Nc3ccccc3CC2)cc1`, the outcome was inactive.
Turning to `COc1ccc(S(=O)(=O)n2nc(OC(=O)c3cccs3)cc2N)cc1`, the outcome was inactive.
With `Nc1cc(N)nc(SCC(=O)Nc2ccc3c(c2)OCCCO3)n1`, the outcome was inactive.
On to `Cc1ccc2cc(C(=O)O)c(C)nc2c1`, for which the outcome was inactive.
The value for `Cc1cc([N+](=O)[O-])cc2ncccc12` was “inactive”; that for `O=C(NCc1cccnc1)c1ccc(Cl)cc1[N+](=O)[O-]` was “inactive”; that for `CCOc1cc(C2C(C(=O)OC)=C(C)N=C3SCCC(=O)N32)ccc1OC(C)=O` (stereo unspecified) was “inactive”.
The value for `COc1ccc(Oc2coc3cc(OC(=O)c4cccs4)ccc3c2=O)cc1` was “inactive”.
As for `Cc1cc(C)nc(N(C#N)C(C)C(=O)N(C)C)n1` (stereo unspecified), the molecule was classed as inactive.
Then `O=C(NC(=Nc1ccccc1)N1CCOCC1)Nc1ccccc1`, with “inactive”; and `Cc1cccnc1N(C(=O)Nc1ccccc1)C1=NCC(C)(C)S1`, with “inactive”; and `OC(COCc1cccs1)CN1CCN(c2ccccn2)CC1` (stereo unspecified), with “inactive”.
Then `CCCCOC(=O)CCNc1n[nH]c(=O)[nH]c1=O`, with “inactive”; and `Clc1ccc(CNCc2cccs2)cc1Cl`, with “inactive”.
The value for `O=C(Cc1cn2ccsc2n1)Nc1ccccc1Oc1ccccc1` was “inactive”.
Take `Cc1ccc(S(=O)(=O)NCCC(=O)OCn2nnc3ccccc3c2=O)cc1`: the outcome was inactive.
For `CN(C(=O)/C=C/c1ccccc1)C1CCS(=O)(=O)C1` (stereo unspecified), the molecule was called inactive.
The value for `CNC(=O)c1ccc(-c2ccc(F)cc2)s1` was “inactive”.
Then `CCCSc1nc(N2CCCC2)c2c(c1C#N)CC(C)(C)OC2`, with “inactive”.
Then `C=CCNC(=O)c1ccc(N(C)S(=O)(=O)c2ccc(OC)cc2)cc1`, with “inactive”; and `CC1CN(C(=O)CCc2ccccc2)C(C)CN1C(=O)CCc1ccccc1` (stereo unspecified), with “inactive”.
`O=C(c1ccc(Cl)cc1Cl)C1(n2cncn2)Oc2ccccc2C1O` (stereo unspecified): the result was inactive.
Take `Cc1ccc(C(=O)NCc2ccc(Cl)cc2)o1`: the call was inactive.
The value for `O=[N+]([O-])c1ccc(-c2ccn[nH]2)o1` was “inactive”; that for `CN(c1ccccc1)S(=O)(=O)c1ccc(C(=O)Nc2nnc(-c3ccc(F)cc3)o2)cc1` was “inactive”.
Consider `COc1cccc(OC)c1C(=O)NC(=S)Nc1cc(-c2nc3ccccc3[nH]2)ccc1Cl`, for which the molecule was classed as inactive.
For `COC(=O)c1c(C(=O)OC)c(-c2cccc(C)c2)n2c1CS(=O)(=O)C2`, the outcome was inactive.
The value for `CCn1cc(C(C)(C)C)c(C#N)c1NC(C)=O` was “inactive”; that for `O=C(Cn1cnc2scc(-c3ccccc3)c2c1=O)N1CCOCC1` was “inactive”; that for `C=CC1=C(C(=O)O)N2C(=O)[C@@H](NC(=O)/C(=N/OCC(=O)O)c3csc(N)n3)[C@H]2SC1` was “inactive”.
Turning to `CC(C)(C)c1n[nH]c(=S)n(/N=C/c2cccs2)c1=O`, the result was inactive.
Then `Cc1ccsc1/C=N/NC(=O)Cn1cnc2ccccc21`, with “inactive”.
The value for `C=CCSC1=Nc2sccc2C2=NC(=O)CN12` was “inactive”.
Turning to `NC(=O)c1oc2ccccc2c1NC(=O)CN1CCCCC1`, the result was inactive.
Then `O=C(CN1CCCCC1)Nc1cccc2c1OCO2`, with “inactive”.
The value for `O=c1[nH]c2cc3c(cc2cc1CN(CCc1ccccc1)Cc1nnnn1CC1CCCO1)OCO3` (stereo unspecified) was “inactive”; that for `CC(C)CNC(=S)NC1CCCC1` was “inactive”.
In the case of `CN(C)CCNC(=O)c1ccc(COCC(F)(F)F)cc1`, the outcome was inactive.
Then `Cn1c(SCC(=O)NC(=O)c2cccc([N+](=O)[O-])c2)nnc1-c1ccc(F)cc1`, with “inactive”.
As to `Cc1cc([N+](=O)[O-])ccc1NC(=O)Cc1ccc(F)cc1`, the molecule was classed as inactive.
For `O=C(CN1CCC(NC(=O)c2cccc(F)c2)CC1)NCc1ccccc1F`, the call was inactive.
Consider `COc1ccc(/C=C/C(=O)O)cc1COc1cccc(C)c1`, for which the outcome was inactive.
The value for `O=C(NCC(=O)N(c1cccnc1)C(C(=O)NCc1ccco1)c1ccccc1)c1ccco1` (stereo unspecified) was “inactive”; that for `COC(=O)c1ccccc1NC(=O)CS(=O)(=O)Cc1nc(-c2ccc(C)cc2)oc1C` was “inactive”; that for `COc1ccc(-c2nnn(CC(=O)N(Cc3ccco3)C(C(=O)NCC3CCCO3)c3ccco3)n2)cc1` (stereo unspecified) was “inactive”.
`CSCC[C@H](NC(=O)Nc1ccc(C)cc1)C(=O)O`: the result was inactive.
Then `C=C(C)C1Cc2cc3ccc(=O)oc3cc2O1` (stereo unspecified), with “inactive”; and `CCOC(=O)N1CCC(NC(=O)CCC(=O)c2ccccc2)CC1`, with “inactive”.
Then `Cc1cccnc1NC(=O)CCCN1C(=O)c2ccccc2C1=O`, with “inactive”.
Then `COc1ccc(-c2nnc(SCCC(=O)O)n2-c2ccccc2)cc1`, with “inactive”.
In the case of `Cc1cccc(C)c1NC(=O)CSc1nnc(NC(=O)CN2CCOCC2)s1`, the call was inactive.
Then `CCCOc1ccc(C(=O)NC(=S)N2CCN(c3cc4c(cc3F)c(=O)c(C(=O)O)cn4CC)CC2)cc1`, with “inactive”; and `c1ccc2oc(SCc3cn4ccccc4n3)nc2c1`, with “inactive”.
Take `Nc1nnc(Sc2ccc(Cl)cc2[N+](=O)[O-])s1`: the outcome was inactive.
For `NC(=O)c1cnn(Cc2ccc(Cl)cc2)c1N`, the outcome was inactive.
The value for `CC(=O)Cn1cnc2sc(-c3ccccc3)cc2c1=O` was “inactive”; that for `Nc1ccc(S(=O)(=O)Nc2ccc(Cl)nn2)cc1` was “inactive”.
Take `Cc1nc2cc(NC(=O)N3CCN(c4ccccn4)CC3)ccc2o1`: the outcome was inactive.
Regarding `Cc1ccc(C(=O)C2COC(=O)C2)cc1` (stereo unspecified), the result was inactive.
The value for `Cc1cc2nn(-c3ccccc3)nc2cc1NC(=O)c1cccs1` was “inactive”; that for `COc1cccc(NC(=O)CNC(=O)c2cccs2)c1` was “inactive”; that for `O=S(=O)(c1ccc(S(=O)(=O)N2CCN(C/C=C/c3ccccc3)CC2)cc1)N1CCCC1` was “inactive”.
Take `COCCNC(=O)CSCc1c(F)cccc1Cl`: the molecule was called inactive.
Then `Cc1nc2c(Cl)cccc2c2c1CC(CBr)O2` (stereo unspecified), with “inactive”.
`CN(C)CCNc1nc(-c2ccccc2)nnc1C(F)(F)F`: the outcome was inactive.
Regarding `Cc1cccc(C=Nc2ccc3c(c2)oc2ccccc23)c1O`, the call was inactive.
The value for `CCNC(=S)NNC(=O)c1ccc(OC(F)F)cc1` was “inactive”; that for `Nc1nc(C2CCCCC2)cs1` was “inactive”; that for `COc1ccc(C2=Nc3cccc4cccc(c34)N2)cc1` was “inactive”.
The value for `O=S(=O)(NC1=NCCCCC1)c1cccs1` was “inactive”; that for `C=CCOc1ccc(CNc2nn[nH]n2)cc1` was “inactive”; that for `OCCN(Cc1ccccc1)Cc1ccc(Cl)cc1` was “inactive”.
In the case of `CN(C)S(=O)(=O)Nc1ccc(C(=O)O)cc1`, the outcome was inactive.
As for `CC1CC(C)CN(CCCNC(=O)C2CCC(=O)N2C2CCCC2)C1` (stereo unspecified), the molecule was called inactive.
With `CCOCC(=O)Nc1ccc(F)c(F)c1`, the outcome was inactive.
The value for `O=C(Cn1ncc2c(=O)oc3ccccc3c21)N1CCN(c2ccccn2)CC1` was “inactive”; that for `Cc1ccccc1C(=O)N(C)Cc1ccccc1` was “inactive”; that for `CCOC(=O)c1ccc(N2CCN(c3ccc(F)cc3)CC2)c(NC(=O)Nc2cccc(OC)c2)c1` was “inactive”.
Then `Cc1ccc2occ(/C=N/O)c(=O)c2c1`, with “inactive”.
With `O=C(O)C1CCCN1S(=O)(=O)c1ccc2[nH]c(=O)c(=O)[nH]c2c1` (stereo unspecified), the outcome was inactive.
`O=C(CSc1nnc2n(C3CCCCC3)c(=O)c3ccccc3n12)OC1CCCCC1`: the outcome was inactive.
On to `Cc1ccc(S(=O)(=O)NC2=NCN(CCOC(=O)c3ccc([N+](=O)[O-])cc3)CN2)cc1`, for which the outcome was inactive.
Consider `Cc1ccc(C(=O)NCC(=O)NCC(=O)OCC(=O)c2ccc([N+](=O)[O-])cc2)cc1`, for which the result was inactive.
For `N#Cc1c(N)nc(SCC(=O)NC2CCCCC2)c(C#N)c1-c1ccc(Cl)cc1`, the molecule was called inactive.
Take `Nc1ncncc1-c1ccc(Cl)cc1`: the result was inactive.
Then `CCn1cc(C(=O)O)c(=O)c2cc(F)c(N3CCN(C(=S)NC(=O)c4cccc(C)c4)CC3)cc21`, with “inactive”.
With `CN1/C(=C/C=N/NC(=O)c2ccc([N+](=O)[O-])cc2)C(C)(C)c2ccccc21`, the call was inactive.
The value for `O=C(COc1ccc(Br)cc1Cl)NC(=O)NCc1ccccc1` was “inactive”; that for `Clc1ccc(OCCn2ccnc2)c(Br)c1` was “inactive”.
The value for `COc1cc(C)ccc1OCCCOc1ccccc1Br` was “inactive”.
With `Cc1cc(C)c(NC(=S)NC(=O)c2ccc(-c3ccccc3)cc2)c(C)c1`, the molecule was called inactive.
Turning to `CC(C)Oc1cccc(C(=O)NC(=S)Nc2ccccc2)c1`, the outcome was inactive.
For the molecule `Nc1cc(=O)[nH]c(=S)n1-c1cccc(C(F)(F)F)c1`, the molecule was called inactive.
With `Cn1cc(-c2nnnn2-c2cccc(C(F)(F)F)c2)c(C(F)(F)F)n1`, the outcome was inactive.
Turning to `Cc1ccc(/C=C/c2nnc(-c3ccc(C)cc3)o2)cc1`, the outcome was inactive.
The value for `COc1ccc(OC)c(NC(=O)c2ccccc2NS(=O)(=O)c2cccc3cccnc23)c1` was “inactive”; that for `O=C(CSc1ncn[nH]1)Nc1cccc2ccccc12` was “inactive”.
For `COc1ccc(CCN2CC3=C(C2=O)C(c2ccccc2)NC(=O)N3C)cc1OC` (stereo unspecified), the molecule was classed as inactive.
`Cc1ccc(C(=O)COC(=O)CNS(=O)(=O)c2ccccc2)cc1[N+](=O)[O-]`: the outcome was inactive.
The value for `O=C(Cc1ccc(Cl)cc1)NNS(=O)(=O)c1ccc([N+](=O)[O-])cc1` was “inactive”; that for `O=C(N[C@H](CO)[C@H](O)c1ccc([N+](=O)[O-])cc1)C(Cl)Cl` was “inactive”.
For `COc1ccc2nc(-c3ccccc3)cc(OC)c2c1`, the outcome was inactive.
`Cc1ccc(-c2n[nH]c(=S)n2/N=C/c2cc3c(cc2[N+](=O)[O-])OCO3)cc1`: the call was inactive.
Then `Cc1nc2ccccc2c(=O)n1/N=C/c1ccc(N(C)C)cc1`, with “inactive”; and `CN(C)c1ccc(/C=N/c2cc(-c3ccccc3)nn2-c2ccccc2)cc1`, with “inactive”.
Consider `CO[C@@]1(NC(=O)C2SC(=C(C(N)=O)C(=O)O)S2)C(=O)N2C(C(=O)O)=C(CSc3nnnn3C)CS[C@@H]21` (stereo partly specified), for which the molecule was called inactive.
Then `CCCn1nnc(NC(=O)c2ccc(Br)o2)n1`, with “inactive”; and `FC(F)(F)c1cc(C(F)(F)F)c2ccc(Oc3ccccc3)nc2n1`, with “inactive”; and `Cc1ccc(NS(=O)(=O)c2ccccc2)c2c1CC(C)(C)O2`, with “inactive”.
Consider `O=C1N=c2ccccc2=C1c1[nH]c(=S)[nH]c1O`, for which the molecule was classed as inactive.
As to `Cc1ccc(Nc2nc(N)nc(CC#N)n2)cc1`, the molecule was called inactive.
With `C=CCn1c(SCC(=O)Nc2nnc(CC)s2)nnc1-c1cccnc1`, the call was inactive.
Then `c1ccc(CSc2snnc2-c2ccccc2)cc1`, with “inactive”; and `O=C(c1cn(-c2ccccc2)nc1-c1cccnc1)N1CCCCC1`, with “inactive”.
As to `O=C(COC(=O)c1cn(-c2ccccc2)nc1-c1ccccc1)c1cccc([N+](=O)[O-])c1`, the result was inactive.
